Results filed as inconclusive are left out. A call without a number means that no potency is given here. The source made the active and inactive calls. Calls come from the whole dose curve; as a rule, active = well fitted cell-killing curve with a large enough effect in the repeat runs; inconclusive = weak or mixed curves; inactive = flat fitted curve, though single readings scatter.
Experiment: qHTS RealTime-Glo MT Cell Viability Assay in HepG2 cells - 16 hour (AID 1224885); note: nearly all actives have a fitted effect of over 50% in size
Conditions: RealTime-Glo luminescence; series mostly up to 76.8 µM; activity change, negative = cytotoxic: at the top concentration
Source text: U.S. Tox21 Program National Center for Advancing Translational Sciences [NCATS] NIH Chemical Genomics Center [NCGC] U.S. Environmental Protection Agency [EPA] National Institutes of Environmental Health Sciences [NIEHS] National Toxicology Program [NTP] U.S. Food and Drug Administration [FDA] Tox21 Assay Overview: Measure of cell viability is critical in the cell-base assay. Analysis of cell viability is necessary for the characterization of cell responses to cytotoxic drugs and environmental stress. A RealTime-Glo MT Cell Viability Assay to monitor cell viability in real time of continues cell culture during 40 hours of compound treatment was used to screen Tox21 10K library compounds in HepG2 cells. The RealTime-Glo MT Cell Viability Assay is a nonlytic, homogeneous, bioluminescent method to measure cell viability in real time using a simple, plate-based method. The assay involves adding NanoLuc luciferase and a cell-permeant prosubstrate to cells in culture. Viable cells reduce the proprietary prosubstrate to generate a substrate for NanoLuc luciferase. This substrate diffuses from cells into the surrounding culture medium, where it is rapidly used by the NanoLuc Enzyme to produce a luminescent signal. The signal correlates with the number of viable cells, making the assay well suited for cytotoxicity studies.
Tox21 Assay Protocol Summary: The mixture of HepG2 cell suspension and reagents were dispensed at 600cells/6 ul/well in 1536-well tissue culture treated black solid bottom plates using a Multidrop dispenser. After the assay plates were incubated at a 37 C/5% CO2 incubator for 5 hours, 23 nL of compounds dissolved in DMSO, positive and negative controls was transferred to the assay plate by a pintool work station. The plates were incubated at 37 C for 40 hours. The luminescence intensity were measured at 0h, 8h, 16h, 24h, 32h and 40h time points using ViewLux plate reader during compound treatment.
Potency is the fitted concentration of half-maximal effect.

Row | Compound | Potency | activity change, negative = cytotoxic
1 | C=Cc1ccc(C)cc1 | inactive | 
2 | CC(C)CC(=O)CC(C)CC(C)C (stereo not given) | inactive | 
3 | O=C(O)c1ccc(S(=O)(=O)N(Cl)Cl)cc1 | inactive | 
4 | CCNc1cccc(C)c1 | inactive | 
5 | O=C(O)c1ccccc1C(=O)O | inactive | 
6 | O=C1CCCC1 | inactive | 
7 | CCCCC(C=O)CC (stereo not given) | inactive | 
8 | CN(C)c1ccc(Cc2ccc(N(C)C)cc2)cc1 | inactive | 
9 | OC1C(O)C(O)C(O)C(O)C1O (stereo not given) | inactive | 
10 | O=[N+]([O-])c1ccc2nc[nH]c2c1 | inactive | 
11 | CC(C)(Oc1ccc(CCNC(=O)c2ccc(Cl)cc2)cc1)C(=O)O | inactive | 
12 | CC1(C)NC(=O)NC1=O | inactive | 
13 | NC(=S)NNC(N)=S | inactive | 
14 | O=C1C(c2[nH]c3ccccc3c2O)=Nc2ccccc21 | inactive | 
15 | C[C@]12CC[C@@H]3c4ccc(O)cc4CC[C@H]3[C@@H]1C[C@@H](O)[C@@H]2O | inactive | 
16 | Cc1ccc([N+](=O)[O-])cc1S(=O)(=O)O | inactive | 
17 | CN(C)CCOC(=O)COc1ccc(Cl)cc1 | inactive | 
18 | CC(CCO)CC(C)(C)C (stereo not given) | inactive | 
19 | COc1ccc(N)c(C)c1 | inactive | 
20 | COCCCN | inactive | 

Row | Compound | Potency | activity change, negative = cytotoxic
21 | CCCCCCO | inactive | 
22 | CN/C(=C\[N+](=O)[O-])NCCSCc1csc(CN(C)C)n1 | inactive | 
23 | O=C(O)CCCCCCCCC(=O)O | inactive | 
24 | O=C(O)Cn1c(=O)n(Cc2ccc(Br)cc2F)c(=O)c2ccc(Cl)cc21 | 24.5 µM (active) | 
25 | CC(C)OC(=O)COc1ccc(Cl)cc1Cl | inactive | 
26 | CC(=O)CCC=C(C)C | inactive | 
27 | Cc1ccc(S(=O)(=O)N=C=O)cc1 | inactive | 
28 | O=S(=O)(O)c1ccccc1 | inactive | 
29 | CC(CCl)OP(=O)(OC(C)CCl)OC(C)CCl (stereo not given) | inactive | 
30 | CCOC(=O)c1ccc(N)cc1 | inactive | 
31 | COc1ccccc1OCC(O)CO (stereo not given) | inactive | 
32 | CCOCCOCCOCCO | inactive | 
33 | C=CCCCCCCCCC(=O)O | inactive | 
34 | O=S(=O)(O)c1ccc(N=Nc2c(O)ccc3cc(S(=O)(=O)O)ccc23)cc1 |  | -23.4% (inactive)
35 | Nc1ccc(Cl)c(N)c1 | inactive | 
36 | CC(C)(C#N)c1cc(Cn2cncn2)cc(C(C)(C)C#N)c1 | inactive | 
37 | CN1C(=O)CC[C@H]1c1cccnc1 | inactive | 
38 | CC(=O)OCc1ccco1 | inactive | 
39 | CC(=O)CC(C)(C)O | inactive | 
40 | CCCCCCCCCCCC(=O)OC | inactive | 

— PubChem BioAssay (Tox21)
